Rows were chosen to be rich in hits. Some 0.55% of all compounds tested hit in one or more screens of this group.
EPAC1 ag = agonists of human EPAC1 | O95398 | EPAC1 agonist qHTS, biochemical assay; response scale: 100% = response to 6.5 mM cAMP | Potency, µM (top dose mostly 154 µM), for inactives: at the highest dose activation, hits mostly activators | actives 0.073% (n = 360,000) | AID 720707; note: nearly all actives have a fitted effect of over 60% in size
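Nucleotide exchange by EPAC1 (100 nM) on Rap1B–BODIPY-GDP (250 nM) in the presence of 50 uM GDP is tracked fluorescently at 480/540 nm over 30 min. Signals are normalized to a 6.5 mM cAMP control.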
USP1-UAF1 inh = inhibitors of human USP1/UAF1 deubiquitinase; recombinant USP1/UAF1, Ub-Rhodamine cleavage fluorescence; Potency, µM (series often up to 57.1 µM), without a hit: at the top dose activity change, negative = inhibition, actives largely listed as inhibitors; actives 0.23% (n = 390,000); AID 743255; note: % is set by controls: 0 for no effect and ±100 for the full control effect; nearly all actives have a fitted effect of over 60% in size
Target sequence (O94782 whole entry, looked up): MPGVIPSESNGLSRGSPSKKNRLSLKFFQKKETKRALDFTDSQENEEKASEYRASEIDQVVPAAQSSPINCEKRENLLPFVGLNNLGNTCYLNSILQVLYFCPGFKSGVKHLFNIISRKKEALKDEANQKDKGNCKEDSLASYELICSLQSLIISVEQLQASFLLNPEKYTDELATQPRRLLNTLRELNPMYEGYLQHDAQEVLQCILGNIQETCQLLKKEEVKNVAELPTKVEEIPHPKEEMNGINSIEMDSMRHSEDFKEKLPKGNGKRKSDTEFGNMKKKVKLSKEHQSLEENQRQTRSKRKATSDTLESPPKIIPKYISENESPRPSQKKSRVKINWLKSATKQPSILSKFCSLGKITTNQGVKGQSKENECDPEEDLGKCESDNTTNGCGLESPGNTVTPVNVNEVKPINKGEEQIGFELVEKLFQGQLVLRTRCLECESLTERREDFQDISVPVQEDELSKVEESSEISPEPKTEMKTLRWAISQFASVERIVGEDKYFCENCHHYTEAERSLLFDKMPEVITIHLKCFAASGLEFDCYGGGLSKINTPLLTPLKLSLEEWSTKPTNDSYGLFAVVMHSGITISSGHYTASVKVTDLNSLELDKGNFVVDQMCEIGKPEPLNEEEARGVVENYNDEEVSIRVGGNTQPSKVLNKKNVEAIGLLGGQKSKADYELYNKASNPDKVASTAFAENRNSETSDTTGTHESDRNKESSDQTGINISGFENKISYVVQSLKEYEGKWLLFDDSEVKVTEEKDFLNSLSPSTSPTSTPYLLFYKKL
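Step one: compound is pinned into 1nM USP1/UAF1 in HEPES pH 7.8 buffer with TCEP. Step two: 15 min room-temperature incubation. Step three: Ub-Rho (150nM final) starts cleavage, tracked by fluorescence over six one-minute reads.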
EPAC1 antag = antagonists of human EPAC1. Potency, µM (titrated, usually from 115 µM), inactives show at the highest dose activity change, negative = inhibition, most hits filed as inhibitors. EPAC1 GEF assay, Rap1b-BODIPY-GDP exchange fluorescence. actives 0.14% (n = 360,000). AID 720709;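 note: plate controls were vehicle for no effect and positive control for full effect; nearly all actives have a fitted effect of over 50% in size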
GLP1R cytotox = cytotoxicity in counter-screen for GLP-1R inverse agonists; HEK293 cAMP-luciferase reporter cells, luminescence, 24 h; Potency, µM (top dose mostly 38.3 µM), for the others: at the highest dose activity change, negative = inhibition, actives largely listed as inhibitors; actives 0.13% (n = 410,000); AID 624418;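 note: loss of luciferase light is scored as toxicity; % is set by controls: 0 for no effect and ±100 for the full control effect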
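Quantitative HTS format, 1536 wells, 200 cells/uL seeded. Compounds: 23 nL, 24 h, 37 °C. Detection: luciferase reagent, luminescence at 12 min RT; decreased signal taken as cytotoxic.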
EPAC2 antag = blocks human EPAC2 exchange factor; Q8WZA2; EPAC2 GEF exchange of Rap1B-BODIPY-GDP, fluorescence; Potency, µM (titrated, usually from 114 µM), for inactives: at the highest dose activity, negative = inhibition, hits mostly inhibitors; actives 0.18% (n = 360,000); AID 720708; note: % is set by controls: 0 for no effect and ±100 for the full control effect; nearly all actives have a fitted effect of over 45% in size
EPAC2 ag = EPAC2 (human) agonism; EPAC2 activation, biochemical qHTS; response scale: 100% = 6.5 mM cAMP response; Potency, µM (titrated, usually from 154 µM), without a hit: at the top dose activation, usual class: activators; actives 0.079% (n = 360,000); note: nearly all actives have a fitted effect of over 50% in size
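In this primary screen, activation is scored as increased exchange of BODIPY-GDP from Rap1B by 100 nM EPAC2, with 50 uM GDP as competitor. Signal is normalized to the 6.5 mM cAMP agonist control.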
Active calls of the source: *; i = inactive; u = inconclusive; x = no result given; [ ] = dose if it differs, or a comment. Calls come from the whole dose curve; as a rule, active = well fitted curve in the direction sought with a large enough effect; inconclusive = small, poorly fitted or top-dose-only effect, or another doubt; inactive = no such curve, though single readings can be large; an effect the other way counts as inactive or inconclusive. Potency is the fitted concentration of half-maximal effect.

SMILES | EPAC1 ag | USP1-UAF1 inh | EPAC1 antag | GLP1R cytotox | EPAC2 antag | EPAC2 ag
C[C@@H]1CN([C@H](C)CO)S(=O)(=O)c2ccc(C#CC3CCCC3)cc2O[C@H]1CN(C)C(=O)Cc1ccccc1 | -4% | -16% | -6% | u | -1% | -1%
NNC(=O)c1ccc(OCC2CC(c3ccc(Cl)cc3)=NO2)cc1 (stereo not given) | 8% | 14% | -13% | 13µM* | -11% | 0%
COc1cccc2c1C(=O)c1c(O)c3c(c(O)c1C2=O)CC(O)(C(C)=NO)CC3OC1CC(N)C(O)C(C)O1 (stereo not given) | 6% | 25µM* | 10% | 11µM* | 37% | 11%
C/C(=N\N1CCN(C)CC1)c1c(O)n(Cc2ccccc2)c(=O)[nH]c1=O | 2% | -11% | 10% | -1% | 4% | -5%
CCOC(=O)[C@]12Cc3ccccc3[C@H]1N(Cc1ccccc1)C(=O)c1cc(OC)ccc12 | 4% | x | -24% | 5% | 28µM* | 8%
Cn1ncnc2c(=O)n(C)c(=O)nc1-2 | -7% | 0.032µM* | u | u | -29% | u
CN1C(=O)C(Cl)(Cl)C(=O)c2ccccc21 | 9% | -5% | -10% | u | 4% | -1%
CCCCn1c(NS(=O)(=O)c2ccccc2)c(C(=O)OCC)c2nc3ccccc3nc21 | 3% | 22µM* | -17% | 444% | -6% | 11%
O=C(O)c1cccc2c1C(=O)c1ccc(N3CCCC3)cc1S2(=O)=O | 11% | -15% | 11% | 38% | 7% | 17%
CCOc1ccc(N2C(=O)/C(=C\c3cccs3)C(=O)NC2=S)cc1 | -3% | -20% | 22% | -12% | 9% | 6%
C[n+]1c(-c2ccccc2)c2cc(N)ccc2c2ccc(N)cc21 | -12% | u | -7% | u | -21% | 3%
CCN(CC)c1ccc(N=Cc2c(O)n(CCC3=CCCCC3)c(=O)[nH]c2=O)cc1 | 5% | 193% | 7% | 18% | 56µM* | u
Cc1cc(C=C2C(=O)NC(=S)NC2=O)c(C)n1-c1ccc2c(c1)OCO2 | -6% | -13% | 56µM* | -5% | -5% | -1%
CCc1nc2c(OCc3ccc(C(F)(F)F)cc3)cccn2c1N(C)C(=O)C(C)C | -14% | x | -9% | 2% | u | 3%
CCCCn1c(O)c(C(=O)/C=C/c2c[nH]c3ccccc23)c(=O)[nH]c1=O | 14% | 25µM* | 12% | 23% | 5% | 9%
O=C(Nc1ccc(Oc2ccc(Cl)cc2)c(Cl)c1)c1cc(I)cc(I)c1O | -14% | u | 40µM* | 5% | u | 4%
Cc1ccccc1N1C(=O)NC(=O)/C(=C\c2cc(Br)c(N3CCOCC3)o2)C1=O | 9% | u | 18% | 15%[1.53 µM] | -17% | 11%
COc1ccc(N2C(=O)C3[C@@H](C2=O)C2(Cl)C(Cl)=C(Cl)C3(Cl)C2(OC)OC)cc1 (stereo not given in full) | 12% | -3% | -22% | 48% | -29% | 10%
COc1cc2c(cc1OC)CN(C(=O)CCOc1ccccc1C)CC2 | -8% | -11% | -2% | u | -10% | 7%
CN(C)S(=O)(=O)c1cccc(-c2nn(-c3ccccc3)cc2/C=C2\SC(=S)NC2=O)c1 | 6% | u | 71µM* | u | -2% | -5%
Cc1cccc(-n2c(O)c(/C=C/C=Nc3ccccc3)c(=O)[nH]c2=O)c1 | 100µM* | u | 6% | 10% | 9% | -22%
Oc1csc(Cc2nc(-c3ccccc3F)cs2)n1 | 0% | -22% | 5% | u | 18% | -2%
CN1/C(=C\C=C2C(=O)NC(=S)NC2=O)C(C)(C)c2ccccc21 | u | u | 131% | -1% | 200% | 50µM*
O=C(NCc1cccc(F)c1)c1cccc2c1C(=O)c1ccc(N3CCC(Cc4ccccc4)CC3)cc1S2(=O)=O | -69% | 7.9µM* | 113% | 113% | 117% | -75%
CCOC(=O)C(CC)(CC)C(=O)/C=C/c1cccc(Br)c1 | -6% | -21% | 2% | u | 1% | -1%
SMILES | EPAC1 ag | USP1-UAF1 inh | EPAC1 antag | GLP1R cytotox | EPAC2 antag | EPAC2 ag
CCN(CC)C(=O)c1ccc2c(c1)C1C=CCC1C(C(=O)O)N2 (stereo not given) | 21% | 25µM* | -14% | -17% | 38% | 6%
Cc1cc(N/N=C/c2ccc(O)c(C)c2O)nc(-c2ccccc2O)n1 | 1% | -7% | 4% | 10µM* | -5% | -15%
COc1ccc(C(SCC(NC(=O)OCc2ccccc2)C(=O)O)c2ccc(OC)cc2)cc1 (stereo not given) | -4% | -2% | -4% | 1% | 14µM* | 3%
CCOC(=O)[C@]12Cc3cc(Cl)ccc3[C@H]1N(C)C(=O)c1ccccc12 | -3% | x | 15% | 4% | -22% | 0%
Cc1ccc2c(=O)n3c(nc2c1)C(Cc1ccc(O)cc1)NC(=O)c1cc2ccccc2cc1-3 (stereo not given) | -14% | -19% | -17% | u | 2% | -5%
NC(=S)NN=C(c1ccc(Br)cc1)C1CC1 | -5% | -15% | 7% | 2.5µM* | 15% | 5%
CCCCn1c(NC(=O)c2ccc(Br)o2)c(C(=O)OCC)c2nc3ccccc3nc21 | -5% | 25µM* | u | i | u | 13%
CC1CCCCN1C(=O)c1cc2nc(-c3ccccc3)cc(-c3ccccc3)n2n1 (stereo not given) | 6% | -20% | 5% | 83% | 3% | 8%
CCOc1ccc(N2C(=O)/C(=C/c3ccco3)C(=O)NC2=S)cc1 | -3% | 22µM* | 11µM* | u | u | 3%
O=c1cc(-c2ccc(O)c(O)c2)oc2cc(O)cc(O)c12 | -22% | u | 45µM* | -23% | 2% | 6%
CCOC(=O)[C@]12Cc3cc(Cl)ccc3[C@H]1N(C1CCCCC1)C(=O)c1ccccc12 | 2% | x | -11% | u | u | 9%
CC(=O)n1cc(C=C2C(=O)NC(=O)NC2=O)c2ccccc21 | 6% | -5% | -26% | 0% | 1% | 12%
COc1ccc([C@H]2C[C@@H](O)[C@H](n3cc(COC(=O)c4ccccc4)nn3)CN2CC2CCCCC2)cc1 | -6% | -26% | -16% | -29% | -4% | 15%
